A short description of experiment [1]: qHTS assay for small molecule disruptors of the mitochondrial membrane potential - 1 hr assay (AID 651754; calls by dose curve; also: potency is read from the fitted curve at half-maximal effect; nearly all actives have a fitted effect of over 35% in size). The method in brief: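 Steps: seed HepG2 cells and let attach overnight; pin-transfer compound or vehicle; incubate 1 hr at 37C; add Mito-MPS dye for 30 min; read two-channel fluorescence for monomer and aggregate forms.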
The nature of experiment [2]: qHTS assay for small molecule disruptors of the mitochondrial membrane potential - 5 hr assay (AID 651755; calls by dose curve; also: potency is read from the fitted curve at half-maximal effect; nearly all actives have a fitted effect of over 40% in size). Conditions: JC-1-type ratio dye; series mostly up to 92.2 µM. A digest of the protocol: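 HepG2 cells, attached overnight at 37C, were exposed to compound or DMSO for 5 hr at 37C, 5% CO2. Mito-MPS dye was then added for 30 min, and fluorescence read at 490/535 nm (monomers) and 540/590 nm (aggregates).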
For orientation: In qHTS, concentration-response curves come from the screen itself.

Experiment [3] addresses Tumor necrosis factor (Homo sapiens) (UniProt P01375). As to the kind of experiment: qHTS assay to identify small molecules that stimulate Tumor Necrosis Factor-alpha (TNF-alpha) secretion (AID 651757; active = well fitted curve in the direction sought with a large enough effect in the signal ratio; the % refers to the signal ratio; also: 0% is about no effect). Conditions: Human cells, HTRF 665/615 ratio; series mostly up to 92.2 µM. The method in brief: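 Secreted TNF-alpha from compound-treated THP-1 cells (17 hrs, 37 C) was quantified with a homogeneous time-resolved fluorescence antibody assay.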

Experiment [4] concerns the target Peroxisome proliferator-activated receptor alpha (Homo sapiens) (UniProt Q07869). As to the kind of experiment: qHTS assay for small molecule agonists of the peroxisome proliferator-activated receptor alpha (PPARalpha) signaling pathway (AID 651778). Also: % of control where 0% means no effect. To be noted: PathHunter PPARalpha complementation, chemiluminescence, 6 h; hits give high values. The method in brief:
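Cells plated at 2,000/well and held overnight at 37 C, 5% CO2, then compound added by pin tool for 6 hr; after PathHunter detection reagent and 60 min at room temperature, chemiluminescence from enzyme complementation was read.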

Experiment [5] concerns the target Nuclear receptor ROR-gamma (Homo sapiens) (UniProt P51449). As to the kind of experiment: qHTS assay for small molecule antagonists of the retinoid-related orphan receptor gamma (ROR-gamma) signaling pathway (AID 651802). Also: nearly all actives have a fitted effect of over 60% in size. Also: potency is read from the fitted curve at half-maximal effect. To be noted: ROR-gamma antagonist cell reporter assay; series mostly up to 92.2 µM. A digest of the protocol:
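Antagonism is scored as a fall in luminescence from a RORE-luciferase reporter in CHO cells expressing ROR under a TET-inducible promoter, measured 16hr after doxycycline induction in the presence of compound.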

Experiment [6] can be described thus: qHTS assay for small molecule agonists of the antioxidant response element (ARE) signaling pathway measured by Nrf2-dependant transcriptional activity - cell viability counter screen (AID 720653; active = well fitted curve in the direction sought with a large enough effect in the repeat runs; an effect the other way counts as inactive or inconclusive; also: % is scaled to controls: 0 for no effect and ±100 for the full control effect). Conditions: ARE-bla HepG2 viability, CellTiter-Glo ATP luminescence, 16 h; max response: hits give low values. A digest of the protocol: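 ARE-bla HepG2 cells (2,000/well) rested 5 hrs at 37C/5% CO2, then exposed to compounds in DMSO for 16 hrs. Viability was read in the same wells as intracellular ATP by luminescence, 30 min at room temperature after reagent addition.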

Experiment [7] deals with T1, Hexokinase-4 (Homo sapiens) + Glucokinase regulatory protein (Homo sapiens) (UniProt P35557+Q14397). As to the kind of experiment: qHTS assay for inhibitors of recombinant human GCK-GKRP interaction: Diaphorase-coupled assay (AID 743205). Conditions: G6PDH/diaphorase resorufin fluorescence; series mostly up to 57.5 µM. The method in brief: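 A kinetic fluorescence read (Ex 525/Em 590 nm, every minute for 30 minutes) tracked resorufin from a G6PDH-diaphorase coupled GCK reaction. It contained 10 nM GST-GCK, 10 nM FLAG-GKRP, 5 mM glucose, 0.4 mM ATP in Hepes pH 7.6. Normalized to with/without-enzyme DMSO controls.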

For experiment [8], the target named is T1, Hexokinase-4 (Homo sapiens) + Glucokinase regulatory protein (Homo sapiens). In words: qHTS assay for inhibitors of recombinant human GCK-GKRP interaction: HTRF assay (AID 743207).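 Also: 0% = DMSO with GCK present and -100% = DMSO wells lacking GCK.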 To be noted: recombinant GCK-GKRP HTRF binding, 60 min, with sorbitol-6-phosphate; series mostly up to 57.5 µM. The method in brief: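 After 60 min equilibration at room temperature with anti-FLAG XL665 and anti-GST antibodies, FRET ratio (665/615 nm, excitation 320 nm) was read. Proteins: GST-GCK and FLAG-GKRP, each 5 nM, plus 2 uM S6P, pH 7.1 buffer; GCK-free wells define minimum signal.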

A short description of experiment [9]: qHTS Assay for Identifying Gametocytocidal Compounds (AID 743244). Also: potency is read from the fitted curve at half-maximal effect.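 As to max response: % is scaled to controls: 0 for no effect and ±100 for the full control effect; actives lower the fluorescent signal which means gametocytes are killed.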 To be noted: P. falciparum 3D7 stage III-V gametocytes, alamarBlue, 72 h; max response: hits give low values. A digest of the protocol:
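Stage III-V P. falciparum 3D7 gametocytes, 20,000 per well, were exposed to compounds for 72 h at 37C, 5% CO2. AlamarBlue was then added for 24 h and viability was read as fluorescence at Ex 525/Em 598 nm.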

Experiment [10] is described as follows: qHTS assay for cell viability of HEK293 cells (AID 743288). Also: % is scaled to controls: 0 for no effect and ±100 for the full control effect; nearly all actives have a fitted effect of over 50% in size. To be noted: ATP luminescence (CellTiter-Glo), 18 h; max response: hits give low values. A digest of the protocol: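 Total intracellular ATP, measured with a luciferase-coupled reagent, indicates the number of viable HEK293 cells. Exposure to test chemicals lasts 18 h at 37 C in 1,536-well format at 2,000 cells/well.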

A short description of experiment [11]: qHTS assay for cell viability of the p53RE-bla HCT-116 cell line (AID 743292). Also: nearly all actives have a fitted effect of over 55% in size. Also: potency is read from the fitted curve at half-maximal effect. To be noted: p53RE-bla HCT-116 viability, ATP luminescence, 16 h; series mostly up to 95 µM. A digest of the protocol:
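Intracellular ATP of p53RE-bla HCT-116 cells measured by luciferase luminescence following 16 h compound incubation at 37 C; DMSO-only wells served as vehicle controls.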

The target of experiment [12] is Tyrosine-protein kinase Yes (Homo sapiens) (UniProt P07947). In words: qHTS for small molecule inhibitors of Yes1 kinase: Primary Screen (AID 686947). Also: nearly all actives have a fitted effect of over 60% in size. Also: potency is read from the fitted curve at half-maximal effect. Conditions: Yes1 kinase biochemical qHTS inhibition; series mostly up to 76.9 µM. A digest of the protocol: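 ADP-Glo luminescence readout; final 4 nM Yes1, 0.1 mM ATP, 0.3 mg/mL poly(E4Y), Tris pH 7.5, MgCl2, DTT, Brij-35. 20 min compound preincubation, 60 min reaction at RT. Normalized to DMSO wells with and without enzyme.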

A short description of experiment [13]: qHTS for small molecule inhibitors of Yes1 kinase: Counter Assay (AID 686950).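 Also: no kinase present so only ADP-Glo detection of a fixed ADP amount is tested; luminescence from ADP-Glo reporting ADP in a fixed ATP and ADP mixture; 0% = DMSO wells with ATP plus ADP and -100% = ATP-only wells without ADP.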 To be noted: series mostly up to 76.9 µM. The method in brief:
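Enzyme-free ADP-Glo interference check: compounds were preincubated 20 min in buffer, then an ATP/ADP mix (0.08 mM ATP, 0.02 mM ADP final) was added for 60 min at room temperature before two-step ADP-Glo luminescence detection.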

Experiment [14] is described as follows: qHTS assay for environmental chemicals that activate the Aryl hydrocarbon Receptor (AhR) signaling pathway (AID 651777). Also: nearly all actives have a fitted effect of over 15% in size. Also: potency is read from the fitted curve at half-maximal effect. As to activation: % of control where 0% means no effect. To be noted: 1A2-DRE human hepatoma cells, luciferase, 24 h; activation: hits give high values. The method in brief:
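Measured luciferase activity, read 30 min after One-Glo addition at room temperature, from human hepatoma cells bearing a dioxin response element–CYP1A2 promoter reporter and exposed to compound for 24 hr at 37 C.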

Experiment [15] is described as follows: qHTS assay for small molecule agonists of the antioxidant response element (ARE) signaling pathway measured by Nrf2-dependant transcriptional activity (AID 720636; active = well fitted curve in the direction sought with a large enough effect in the repeat runs; an effect the other way counts as inactive or inconclusive; also: potency is read from the fitted curve at half-maximal effect; as to activation: % of control where 0% means no effect). Conditions: ARE-luc HepG2, Nrf2 luciferase reporter, 16 h; series mostly up to 92.4 µM. A digest of the protocol: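 In HepG2 cells engineered with an Nrf2-responsive luciferase gene, ARE induction was quantified as luminescence after 16 hr compound treatment at 37 C.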

Experiment [16] can be described thus: qHTS assay for small molecule antagonists of the retinoid-related orphan receptor gamma (ROR-gamma) signaling pathway - cell viability counter screen (AID 720652; active = well fitted curve in the direction sought with a large enough effect in the repeat runs; an effect the other way counts as inactive or inconclusive;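 also: CHO reporter cells with doxycycline-induced ROR-gamma expression; compound exposure lasted 16 hr before ATP read; % is scaled to controls: 0 for no effect and ±100 for the full control effect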). Conditions: RORgamma reporter cell line viability counter screen; series mostly up to 92.2 µM. A digest of the protocol:
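Cytotoxicity is quantified via intracellular ATP (CellTiter-Glo luminescence) in doxycycline-induced CHO ROR response element-luciferase reporter cells treated with compound for 16 hr at 37 C, 5% CO2.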

Experiment [17] can be described thus: qHTS for compounds that reverse cellular toxicity of Amyloid beta (A-beta) peptide in yeast: LOPAC Validation Assay (AID 720559).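 Also: plate controls were DMSO for no effect and equimolar ferric chloride plus clioquinol rescue for full effect.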 To be noted: yeast expressing A-beta; series mostly up to 46.1 µM. The method in brief:
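Rescue of A-beta toxicity was scored as yeast growth by 600 nm absorbance after 48 hr at 30 C with compound. Normalization used DMSO (negative) and equimolar ferric chloride plus clioquinol (positive).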

Experiment [18] is described as follows: qHTS for Activators of Parkin Expression: LOPAC Validation Assay (NLuc Reporter) (AID 720572;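 also: 0% = DMSO and 100% = positive control compound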). To be noted: Parkin promoter NanoLuc reporter cells, luminescence; series mostly up to 46.1 µM. The method in brief: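 Neuronal line stably carrying a FLuc/NLuc coincidence reporter under the Parkin promoter, seeded 24 h, then dosed in 7-point series for 24 h at 37 C. NLuc luminescence read after FLuc; normalized to DMSO and positive control (100%).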

Experiment [19] can be described thus: qHTS for Activators of Parkin Expression: LOPAC Validation Assay (FLuc Reporter) (AID 720573;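 also: 0% = DMSO and 100% = positive control compounds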). Conditions: Cell line, PRKN promoter firefly luciferase reporter; series mostly up to 46.1 µM. The method in brief:
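FLuc signal from Parkin-promoter coincidence reporter neuronal cells, normalized to DMSO and positive control (100%). Cells (1,500/well) pre-incubated 24 h, then exposed to LOPAC compounds in 7-point dose response for 24 h at 37 C, 5% CO2.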

Values joined by “and” are separate entries in the source; they are usually repeats but may differ in a detail not shown here. Equal values may be shown once. Values without a mark were called inactive. Inconclusive results are not listed. Active and inactive are the calls of the source. Unless noted, calls follow the shape of the dose curve; as a rule, active = well fitted curve in the direction sought with a large enough effect; inconclusive = small, poorly fitted or top-dose-only effect, or another doubt; inactive = no such curve, though single readings can be large; an effect the other way counts as inactive or inconclusive.

Chain of Peroxisome proliferator-activated receptor alpha (Homo sapiens) (Q07869 whole entry, looked up): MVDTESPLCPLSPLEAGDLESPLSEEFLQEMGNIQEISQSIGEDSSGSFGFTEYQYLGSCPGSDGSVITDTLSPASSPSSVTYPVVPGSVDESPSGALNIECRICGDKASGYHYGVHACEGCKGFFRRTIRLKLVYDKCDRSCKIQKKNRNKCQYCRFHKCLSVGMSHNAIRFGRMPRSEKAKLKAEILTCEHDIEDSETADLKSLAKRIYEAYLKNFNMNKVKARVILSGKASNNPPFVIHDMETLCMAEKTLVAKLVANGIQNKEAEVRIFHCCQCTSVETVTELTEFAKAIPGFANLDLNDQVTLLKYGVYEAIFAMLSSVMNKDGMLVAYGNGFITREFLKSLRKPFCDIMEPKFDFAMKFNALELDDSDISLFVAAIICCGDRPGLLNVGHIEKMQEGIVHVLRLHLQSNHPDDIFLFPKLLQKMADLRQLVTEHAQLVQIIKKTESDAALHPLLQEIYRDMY
T1 sequence (P35557 whole entry, looked up): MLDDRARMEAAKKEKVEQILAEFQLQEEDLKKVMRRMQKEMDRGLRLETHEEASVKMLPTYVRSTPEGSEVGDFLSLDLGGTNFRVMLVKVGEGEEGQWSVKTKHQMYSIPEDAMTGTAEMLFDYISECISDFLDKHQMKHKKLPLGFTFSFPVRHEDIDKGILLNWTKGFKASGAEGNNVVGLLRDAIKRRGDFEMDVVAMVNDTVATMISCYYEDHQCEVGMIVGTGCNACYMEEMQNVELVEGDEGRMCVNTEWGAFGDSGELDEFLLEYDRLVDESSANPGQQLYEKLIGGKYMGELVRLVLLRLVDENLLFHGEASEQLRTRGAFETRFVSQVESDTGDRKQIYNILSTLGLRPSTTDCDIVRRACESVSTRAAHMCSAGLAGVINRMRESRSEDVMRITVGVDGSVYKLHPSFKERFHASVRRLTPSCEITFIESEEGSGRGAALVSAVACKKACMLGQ
T1 sequence (Q14397 whole entry, looked up): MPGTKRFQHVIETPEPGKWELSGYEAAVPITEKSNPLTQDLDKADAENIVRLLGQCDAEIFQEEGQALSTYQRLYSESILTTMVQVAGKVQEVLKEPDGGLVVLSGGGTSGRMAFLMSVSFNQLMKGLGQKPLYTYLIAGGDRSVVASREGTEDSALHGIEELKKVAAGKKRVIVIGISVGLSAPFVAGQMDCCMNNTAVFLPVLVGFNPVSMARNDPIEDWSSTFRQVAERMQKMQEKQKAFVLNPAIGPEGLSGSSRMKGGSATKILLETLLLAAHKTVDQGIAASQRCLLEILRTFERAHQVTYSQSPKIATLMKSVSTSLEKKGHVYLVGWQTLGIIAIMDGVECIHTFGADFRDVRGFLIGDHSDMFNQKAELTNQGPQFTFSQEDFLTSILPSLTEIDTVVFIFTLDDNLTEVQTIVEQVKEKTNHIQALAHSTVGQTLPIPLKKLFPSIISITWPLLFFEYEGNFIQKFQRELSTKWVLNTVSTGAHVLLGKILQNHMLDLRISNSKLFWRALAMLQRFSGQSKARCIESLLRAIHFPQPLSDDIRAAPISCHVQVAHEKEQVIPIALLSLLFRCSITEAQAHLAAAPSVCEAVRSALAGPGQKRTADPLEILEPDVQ
Chain of Nuclear receptor ROR-gamma (Homo sapiens) (P51449 whole entry, looked up): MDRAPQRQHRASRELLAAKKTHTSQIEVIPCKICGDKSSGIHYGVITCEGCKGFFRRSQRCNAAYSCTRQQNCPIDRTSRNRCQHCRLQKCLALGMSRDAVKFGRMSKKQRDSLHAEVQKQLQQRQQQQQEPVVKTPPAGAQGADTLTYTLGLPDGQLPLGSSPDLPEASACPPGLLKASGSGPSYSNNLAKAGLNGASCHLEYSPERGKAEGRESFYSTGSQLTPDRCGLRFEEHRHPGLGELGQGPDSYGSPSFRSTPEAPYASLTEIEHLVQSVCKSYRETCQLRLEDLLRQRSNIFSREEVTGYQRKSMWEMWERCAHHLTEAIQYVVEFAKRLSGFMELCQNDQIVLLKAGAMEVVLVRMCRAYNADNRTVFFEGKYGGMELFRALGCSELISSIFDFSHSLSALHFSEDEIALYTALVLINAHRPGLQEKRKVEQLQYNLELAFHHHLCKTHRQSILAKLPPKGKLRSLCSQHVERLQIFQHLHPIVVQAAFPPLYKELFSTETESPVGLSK
Chain of Tyrosine-protein kinase Yes (Homo sapiens) (P07947 whole entry, looked up): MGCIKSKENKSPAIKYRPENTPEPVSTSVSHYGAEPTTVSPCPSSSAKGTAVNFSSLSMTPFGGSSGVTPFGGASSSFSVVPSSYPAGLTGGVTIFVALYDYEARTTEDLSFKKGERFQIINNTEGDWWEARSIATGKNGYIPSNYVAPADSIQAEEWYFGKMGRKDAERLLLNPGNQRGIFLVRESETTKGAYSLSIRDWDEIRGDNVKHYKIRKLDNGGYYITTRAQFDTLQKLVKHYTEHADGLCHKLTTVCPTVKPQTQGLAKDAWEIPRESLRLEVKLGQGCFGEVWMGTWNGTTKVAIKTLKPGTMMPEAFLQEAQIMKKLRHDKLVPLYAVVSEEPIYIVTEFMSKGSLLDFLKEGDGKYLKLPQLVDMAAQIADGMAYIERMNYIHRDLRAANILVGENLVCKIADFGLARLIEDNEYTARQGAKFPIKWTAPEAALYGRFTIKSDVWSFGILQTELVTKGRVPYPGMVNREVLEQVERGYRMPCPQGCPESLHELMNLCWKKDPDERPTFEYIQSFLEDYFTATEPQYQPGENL
Chain of Tumor necrosis factor (Homo sapiens) (P01375 whole entry, looked up): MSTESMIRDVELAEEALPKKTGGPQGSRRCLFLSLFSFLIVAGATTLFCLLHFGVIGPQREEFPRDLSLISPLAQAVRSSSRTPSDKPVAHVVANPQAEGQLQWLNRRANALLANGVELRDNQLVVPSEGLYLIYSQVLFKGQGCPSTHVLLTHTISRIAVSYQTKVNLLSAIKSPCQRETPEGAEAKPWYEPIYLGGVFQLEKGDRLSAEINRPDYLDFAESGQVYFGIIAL

`O=c1c(-c2ccc(O)cc2)coc2cc(O)ccc12`: the Potency is 18.8 µM (active) in experiment [1] and 21.1 µM (active) in experiment [2]. The result in [3], in experiment [7] and in experiment [8] was inactive. Also, the max response was 0.0671% and -0.373% in experiment [4]; -5.4% and -12% in experiment [6]; 16.7% in [9]; -7.57% and -12.8% in [10]. Besides, the Potency result in experiment [5] and in experiment [11] was “inactive” each time.

Consider `O=C(N[C@@H](c1ccccc1)[C@@H]1CCCCN1)c1cccc(C(F)(F)F)c1Cl`, for which, in experiment [12], the Potency result is “inactive”. Besides, the call in [13] was inactive. In addition, the Potency in experiment [9] is 18.7 µM (active).

With `Cn1cc(C=C2C(=O)Nc3cccnc32)c2ccccc21`, the Potency in [12] is 0.519 µM (active). For the same compound, the compound was classed as inactive in experiment [13].

For the compound `O=C(O)c1cc(O)c2c(c1)C(=O)c1cccc(O)c1C2=O`, the Potency in [1] is 8.41 µM (active); in experiment [2] it was 5.31 µM (active); in [5], 37.6 µM (active); in experiment [11], 35.5 µM (active). The activation in [14] was 1.52%. Besides, the max response is -6.2% in experiment [4] and -22.9% in experiment [10]. Further, the Potency result in experiment [15] and in [16] was “inactive” each time.

For the compound `CCCNC(=O)NS(=O)(=O)c1ccc(Cl)cc1`, the result in experiment [3], in [17], in experiment [7] and in experiment [8] was inactive. In addition, the activation in experiment [14] is 0.08% and -1.06%. Besides, the max response was 5.97% and -0.845% in experiment [4]; 9.19% and -14.5% in experiment [6]; 10.2% and -7.21% in experiment [9]; 3.46% and -2.3% in experiment [10]. Moreover, the Potency entry in experiment [5], in [18], in experiment [19], in experiment [15], in [16] and in experiment [11] was “inactive” in each case.

For the compound `O=c1cc(-c2ccccc2)oc2cc(O)cc(O)c12`, the Potency is 39.8 µM (active) in experiment [14] and 13.7 µM (active) in experiment [15]. The max response was -1.65% in experiment [4], -2.85% in [6] and -14.1% in [10]. Further, the Potency result in experiment [11] is “inactive”.

(Values after PubChem BioAssay (NCATS).)
